Screens (PubChem BioAssay)
In the library only some 11% were active in any assay of this set; here they are far more common.
Vaccinia mCherry: qHTS for Stage-Specific Inhibitors of Vaccinia Orthopoxvirus: mCherry Reporter Primary qHTS | Vaccinia virus mCherry reporter infection, fluorescence | Potency, µM (series often up to 36.5 µM), inactives show at the highest dose activity change, negative = inhibition, usual class: inhibitors | 310,000 compounds, 0.63% hits | AID 720579, 2013; calls by dose curve; tested in A549 cells; also: % is scaled to controls: 0 for no effect and ±100 for the full control effect; nearly all actives have a fitted effect of over 35% in size
NS1 function inh: qHTS Assay for Inhibitors of Influenza NS1 Protein Function. Potency, µM (titrated, usually from 46.1 µM), without a hit: at the highest dose activity, positive = more growth. 270,000 compounds, 0.4% hits. AID 2326, 2010; calls by dose curve; also: actives are rising curves; nearly all actives have a fitted effect of over 50% in size
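In this qHTS, NS1 from influenza A is expressed in budding yeast, where it slows growth. Cells are switched from glucose to 2% galactose medium (pH 6.0, -URA), treated with compound, and growth recovery is read at OD600.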
HCV inhibitor: qHTS Assay for Inhibitors of Hepatitis C Virus (HCV); 340,000 compounds, 3.4% hits; AID 651820, 2012; Huh7.5.1 HCVcc-Cre infection, luciferase reporter, 44 h; Potency, µM (titrated, usually from 41.8 µM), inactives show at the highest dose activity change, negative = inhibition, hits mostly inhibitors; also: % is scaled to controls: 0 for no effect and ±100 for the full control effect
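Cells seeded at 1,000/well and cultured 4 h, then compounds added followed by HCVcc-Cre virus (~0.5 moi). After 44 h further culture, luciferase substrate was added, plates held 15 min at room temperature, and luminescence read for 15 sec.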
VACV Venus inh: qHTS for Stage-Specific Inhibitors of Vaccinia Orthopoxvirus: Venus Reporter Primary qHTS; Vaccinia virus Venus reporter expression, fluorescence; Potency, µM (highest dose often 36.5 µM), without a hit: top-dose activity change, negative = inhibition, most hits filed as inhibitors; 330,000 compounds, 0.46% hits; calls by dose curve; tested in A549 cells; also: % is scaled to controls: 0 for no effect and ±100 for the full control effect; nearly all actives have a fitted effect of over 30% in size
Pf growth 48h: Primary qHTS for delayed death inhibitors of the malarial parasite plastid, 48 hour incubation. P. falciparum luciferase growth in erythrocytes, 48 h. Potency, µM (highest dose often 28.7 µM), for inactives: at the highest dose activity change, negative = inhibition, hits mostly inhibitors. 310,000 compounds, 5.9% hits. AID 504832, 2011; also: % is scaled to controls: 0 for no effect and ±100 for the full control effect
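Here the parasites carry a stable luciferase gene and grow inside erythrocytes in Albumax-based RPMI medium with compound for one erythrocytic cycle. Activity is scored as loss of luminescent signal.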
Pf growth 96h: Primary qHTS for delayed death inhibitors of the malarial parasite plastid, 96 hour incubation; P. falciparum luciferase reporter growth, 96 h; Potency, µM (highest dose often 28.7 µM), inactives show top-dose activity change, negative = inhibition, usual class: inhibitors; 320,000 compounds, 6.9% hits; also: % is scaled to controls: 0 for no effect and ±100 for the full control effect
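Plates of compound plus infected erythrocytes (2% hematocrit, 0.05% parasitemia final) incubate 96 hours, 37 C, 5% CO2. Detection reagent added; reduced luminescence from the parasites' luciferase reporter flags inhibition.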
Active calls of the source: *; i = inactive; ? = inconclusive; . = no result shown; [ ] = another dose, or the depositor's remark. Unless noted, calls follow the shape of the dose curve; as a rule, active = well fitted inhibition curve with a large enough effect; inconclusive = small, poorly fitted or top-dose-only effect, or another doubt; inactive = no such curve, though single readings can be large or run the other way. Potency is read from the fitted curve at half-maximal effect.

SMILES	Vaccinia mCherry	NS1 function inh	HCV inhibitor	VACV Venus inh	Pf growth 48h	Pf growth 96h
COC(=O)/C=C1\OCc2cc(OC)c(OCc3ccccc3)cc21	4.1%	.	.	-6.2%	.	.
CCc1nc(=O)c(-c2ccccc2)c(C)n1-c1ccccc1	-16.5%	-0.6%	6.8%	-0.6%	32.6%	15.1%
CC(c1ccccc1)[n+]1ccccc1 (configuration not stated)	-25.9%	.	?	-13.5%	9.28µM*	11.7µM*
COc1ccc(NC(=S)N(CCc2c(C)[nH]c3ccc(C)cc23)Cc2ccco2)cc1	-28.1%	14.5%	?	?	-9.9%	?
N#Cc1ccccc1OCC(=O)N(C1CCCCC1)C1CCS(=O)(=O)C1 (configuration not stated)	-4.5%	.	8.5%	-4.1%	-1.1%	0.4%
CCOc1cc(S(=O)(=O)n2ccnc2)ccc1Br	i	.	8.1%	-9.2%	39.6%[5.75 µM]	-32.9%[5.75 µM]
C[C@H](CO)N1C[C@H](C)[C@@H](CN(C)C(=O)Nc2ccccc2)Oc2c(NC(=O)Nc3ccc(C(F)(F)F)cc3)cccc2C1=O	-20.2%	.	?	?	.	.
COc1ccc(Cl)cc1NC1=NCC(C)S1 (configuration not stated)	.	-1.6%	11.2µM*	.	1.9%	-9.2%
C=C1C(=O)O[C@H]2C[C@H]1[C@@H](OC(C)=O)C/C(C)=C/CC/C(C)=C\CC[C@]2(C)O	10µM*	.	10µM*	10µM*	.	.
CCOc1ccc(-c2cc(C(=O)NC(C)c3ccccc3)c3ccccc3n2)cc1 (configuration not stated)	-18.5%	.	.	-12.4%	.	.
CCC(=O)N1CCc2cc(S(=O)(=O)Nc3ccccc3C)ccc21	10.8%	2.8%	-2.7%	2.7%	1.7%	0.928µM*
Cn1c(=O)c(=O)n(C)c2cc(N3CCOCC3)c(NS(=O)(=O)c3ccc(Cl)cc3)cc21	-6.2%	.	.	4.9%	.	.
Cc1ccc(C)c(CN2C(=O)C3CCCN3c3ccc(S(=O)(=O)N4CCOCC4)cc32)c1 (configuration not stated)	.	11.1%	.	.	1.04µM*	?
Cc1cc(-c2ccccc2)cc(C)[n+]1Cc1ccccc1	i	.	-14.2%	-18.6%	0.738µM*	0.37µM*
COc1ccc(S(=O)(=O)N2CCCCCC2)cc1NC(=O)CN1C(=O)NC(C)(c2ccccc2)C1=O (configuration not stated)	i	.	?	-9.5%	9.28µM*	4.15µM*
Cc1cc(C)c(S(=O)(=O)Nc2ccc(OCC(=O)O)cc2)c(C)c1	4.5%	?	13.4%	2.8%	.	2.6%
CCOC(=O)c1ccc(S(=O)(=O)Nc2cc(S(=O)(=O)N3CCOCC3)ccc2O)cc1	.	.	2.7%	.	.	.
COc1ccc(C(=O)Nc2cccc(N(C)S(C)(=O)=O)c2)cc1OC	i	7.2%[9.22 µM]	-2.0%	-19.2%	138.4%	75.1%
CCCCCSc1cc(O)c(C(CNC)C(C)C)cc1OC (configuration not stated)	-23.9%	-3.5%	?	-9.6%	0.415µM*	0.465µM*
COc1ccc(/C=C2\CCc3ccccc3C2=O)cc1O	11.2µM*	-89.7%	-9.5%	?	214.2%	252.4%
Cc1cccc(NC(NC(=O)c2cccnc2)C(Cl)(Cl)Cl)c1 (configuration not stated)	.	22.5%	4.3%	.	?	13.1µM*
O=C(CCS(=O)(=O)c1ccc(F)cc1)Nc1nnc(-c2ccc(F)cc2)o1	10µM*	.	12.1%	?	-1.8%	?
N#CCC(=O)Nc1ccc(C(=O)OC(C(=O)Nc2cc(C(F)(F)F)ccc2Cl)c2ccccc2)cc1 (configuration not stated)	-0.5%	.	-38.9%	-19.1%	?	?
Cc1cccnc1NC(=S)Nc1ncccc1C	i	-0.5%	-1.1%	-9.9%	162.8%	368.0%
